Here are results for six compounds from PubChem BioAssay (Tox21).

Experiment [1] is described as follows: cAMP Responsive Elements (CRE) small molecule antagonists, cell-based qHTS assay: qHTS cell viability counter screen (AID 2060913). Further: nearly all actives have a fitted effect of over 40% in size. Summed up: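 Cytotoxicity counter screen multiplexed with the CRE-bla antagonist read: HEK293T cells in DMEM with dialyzed FBS and 25 mM HEPES were treated 3 hrs under 0.25 uM final NKH477, then viability measured by CellTiter-Glo luminescence.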
In general terms: qHTS replaces the single test concentration by a dilution series.

Experiment [2] is described as follows: cAMP Responsive Elements (CRE) small molecule agonists, cell-based qHTS assay: qHTS cell viability counter screen (AID 2060914). Further: nearly all actives have a fitted effect of over 50% in size. The essentials: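 Cytotoxicity was measured as ATP luminescence (CellTiter-Glo, 30 min at room temperature) in the same wells as the CRE-bla FRET read-out. HEK293T CRE-bla cells had 3 h compound exposure at 37C/5% CO2.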

Records with an inconclusive call do not appear. A call without a number means that no potency is given here. Calls of active or inactive are those of the source. The call rests on the fitted dose curve; in most records, active means well fitted cell-killing curve with a large enough effect in the repeat runs; inconclusive means weak or mixed curves, or effect the other way; inactive means flat fitted curve, though single readings scatter.

Consider `O=c1[nH]cnc2nc[nH]c12`, for which the Potency result in experiment [1] and in experiment [2] was “inactive” in each case.
With `CC(C)N(C)C`, the Potency result in experiment [1] and in experiment [2] was “inactive” in each case.
`Cc1ccc2sc3cccc(C)c3c2c1`: the Potency entry in experiment [1] and in experiment [2] was “inactive” throughout.
With `O/N=C/C=N/O`, the Potency result in experiment [1] and in experiment [2] was “inactive” in each case.
For `CC(=O)O[C@H]1C[C@@H]2CC[C@@]1(C)C2(C)C`, the Potency result in experiment [1] and in experiment [2] was “inactive” in each case.
As to `CC(C)S`, the Potency result in experiment [1] and in experiment [2] was “inactive” each time.
